Laboratory results: PubChem BioAssay (NCI)
Compounds without any hit were thinned out: in the full panel of roughly 79,000, 15% have a hit. Active and inactive are the calls of the source. No stated cut-off is given here; in the data, active means growth inhibition above about 70%; inactive means the rest.

Key:
[1] = NCI Yeast Anticancer Drug Screen. Data for the wt1 strain (AID 149);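 further: 0% = growth of vehicle-treated wt1 cultures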; conditions: S. cerevisiae wt1 strain (SPY 50644) growth inhibition, hits give high values
Summary of the method: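 Readout: yeast growth inhibition, normalised to vehicle controls, in the wt1 strain exposed to test compounds.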

[2] = NCI Yeast Anticancer Drug Screen. Data for the rad50EPP+ strain (AID 151);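 further: 0% = growth of vehicle-treated control cultures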; conditions: S. cerevisiae rad50 mutant strain, hits give high values
Summary of the method: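 Yeast strain carrying rad50 alteration (rad50EPP+) exposed to compounds; growth inhibition measured relative to vehicle-treated controls.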

[3] = NCI Yeast Anticancer Drug Screen. Data for the mgt1 strain (AID 153); conditions: S. cerevisiae mgt1 mutant growth inhibition, hits give high values
Summary of the method: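 Yeast mgt1 strain (DNA repair/cell-cycle alteration panel) exposed to compounds; growth inhibition measured relative to vehicle-treated controls.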

[4] = NCI Yeast Anticancer Drug Screen. Data for the rad50 strain (AID 155);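 further: 0% = growth of vehicle-only cultures of the same strain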; conditions: S. cerevisiae rad50 strain growth inhibition, hits give high values
Summary of the method: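 Compounds were tested on a yeast strain with an engineered DNA damage repair alteration; the reported value is growth inhibition normalised to vehicle treatment.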

[5] = NCI Yeast Anticancer Drug Screen. Data for the mec2-1 strain (AID 157); conditions: S. cerevisiae mec2-1 strain, hits give high values
Summary of the method: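 mec2-1 yeast strain, carrying an alteration in DNA damage repair or cell cycle control, was exposed to compounds; growth inhibition was measured relative to vehicle-treated controls.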

[6] = NCI Yeast Anticancer Drug Screen. Data for the rad14 strain (AID 159);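 further: 0% = growth of vehicle-treated control cultures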; conditions: S. cerevisiae rad14 strain growth inhibition, hits give high values
Summary of the method: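 Compound-treated yeast with a defined DNA-repair lesion; growth inhibition normalised to vehicle-treated cultures.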

[7] = NCI Yeast Anticancer Drug Screen. Data for the CLN2oe strain (AID 163);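 further: 0% = growth of vehicle-only control cultures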; conditions: S. cerevisiae CLN2oe strain, hits give high values
Summary of the method: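 Yeast cells carrying a defined cell-cycle control alteration were exposed to test compounds. Growth inhibition was scored against vehicle-treated control cultures.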

[8] = NCI Yeast Anticancer Drug Screen. Data for the cln2 rad14 strain (AID 165);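 further: 0% = growth equal to vehicle treated cultures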; conditions: S. cerevisiae cln2 rad14 strain, hits give high values
Summary of the method: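 Yeast carrying cln2 and rad14 alterations (cell cycle control and DNA damage repair) were exposed to compounds. Growth inhibition was measured against vehicle-treated controls.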

[9] = NCI Yeast Anticancer Drug Screen. Data for the bub3 strain (AID 167); conditions: S. cerevisiae bub3 mutant strain, hits give high values
Summary of the method: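 Growth of a checkpoint-deficient yeast mutant is measured after compound exposure. Values represent inhibition relative to vehicle.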

[10] = NCI Yeast Anticancer Drug Screen. Data for the mlh1 strain (AID 171);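 further: 0% = growth of vehicle-treated control cultures of the same strain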; conditions: S. cerevisiae mlh1 strain growth inhibition, hits give high values
Summary of the method: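 Yeast carrying a defined genetic alteration in DNA damage repair or cell cycle control were exposed to test compounds. Growth inhibition was measured relative to vehicle-treated controls.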

[11] = NCI Yeast Anticancer Drug Screen. Data for the sgs1 strain (AID 173);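 further: 0% = growth of vehicle-only control cultures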; conditions: S. cerevisiae sgs1 mutant, hits give high values
Summary of the method: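 Yeast mutant strains carrying defined defects in DNA damage repair or cell cycle control were exposed to test compounds. Growth inhibition was scored against vehicle-treated controls.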

[12] = NCI Yeast Anticancer Drug Screen. Data for the mlh1 rad18 strain (AID 175); conditions: S. cerevisiae mlh1 rad18 strain growth inhibition, hits give high values
Summary of the method: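 Growth inhibition of the yeast strain was measured after compound exposure and expressed relative to vehicle-treated controls. The strain carries defined defects in DNA damage repair.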

[13] = NCI Yeast Anticancer Drug Screen. Data for the rad18 strain (AID 177); conditions: S. cerevisiae rad18 mutant growth inhibition, hits give high values
Summary of the method: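 Yeast carrying a defined DNA damage repair alteration were exposed to compounds. Growth inhibition was expressed relative to vehicle-treated controls.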

[14] = NCI Yeast Anticancer Drug Screen. Data for the sgs1 mgt1 strain (AID 161);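 further: 0% = growth of cultures given vehicle only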; conditions: S. cerevisiae sgs1 mgt1 strain, hits give high values
Summary of the method: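 Compounds are added to genetically altered yeast, and growth is compared with cultures given vehicle alone to give percent inhibition.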

[15] = NCI Yeast Anticancer Drug Screen. Data for the wt2 strain (AID 169);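 further: 0% = growth of vehicle-treated yeast cultures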; conditions: S. cerevisiae wt2 strain growth inhibition, hits give high values
Summary of the method: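 Yeast cells were exposed to test compounds, and growth inhibition was measured relative to vehicle-treated controls.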

[16] = at 5.0 µM (retest, dose inferred, filed as 0.5)
[17] = at 50.0 µM (retest, dose inferred, filed as 5.0)

Measured: growth inhibition

Cc1ccccc1C1=C(CC(=O)O)c2ccccc2CC1C (stereo not given)
inactive: [1]; at 1.2 µM 4% | [1]; at 3.7 µM 8% | [1]; at 11.0 µM 29% | [2]; at 1.2 µM -1% | [2]; at 3.7 µM 2% | [2]; at 11.0 µM 6% | [2]; at 33.0 µM 10% | [2]; at 100.0 µM 49% | [3]; at 1.2 µM 9% | [3]; at 3.7 µM 11% | [3]; at 11.0 µM 22% | [4]; at 1.2 µM 6% | [4]; at 3.7 µM 10% | [4]; [16] 6% | [4]; at 11.0 µM 45% | [4]; [17] 10% | [5]; at 1.2 µM 9% | [5]; at 3.7 µM 20% | [5]; [16] 10% | [5]; at 11.0 µM 49% | [5]; [17] 6% | [6]; at 1.2 µM 6% | [6]; at 3.7 µM 11% | [6]; at 11.0 µM 29% | [7]; at 1.2 µM 10% | [7]; at 3.7 µM 15% | [7]; at 11.0 µM 57% | [8]; [16] -13% | [8]; [17] 28% | [9]; at 1.2 µM 11% | [9]; at 3.7 µM 9% | [9]; [16] -4% | [9]; at 11.0 µM 26% | [9]; [17] 1% | [10]; at 1.2 µM 6% | [10]; at 3.7 µM 12% | [10]; at 11.0 µM 32% | [11]; at 1.2 µM 5% | [11]; at 3.7 µM 10% | [11]; at 11.0 µM 40% | [12]; [16] 14% | [12]; [17] 50% | [13]; at 1.2 µM 4% | [13]; at 3.7 µM 10% | [13]; at 11.0 µM 38%
active: [1]; at 33.0 µM 96% | [1]; at 100.0 µM 96% | [3]; at 33.0 µM 95% | [3]; at 100.0 µM 99% | [4]; at 33.0 µM 97% | [4]; at 50.0 µM 98.9% | [4]; at 100.0 µM 99% | [5]; at 33.0 µM 95% | [5]; at 50.0 µM 99.7% | [5]; at 100.0 µM 99% | [6]; at 33.0 µM 98% | [6]; at 100.0 µM 99% | [7]; at 33.0 µM 97% | [7]; at 100.0 µM 98% | [8]; at 50.0 µM 99.4% | [9]; at 33.0 µM 93% | [9]; at 50.0 µM 99% | [9]; at 100.0 µM 99% | [10]; at 33.0 µM 96% | [10]; at 100.0 µM 99% | [11]; at 33.0 µM 98% | [11]; at 100.0 µM 99% | [12]; at 50.0 µM 99.5% | [13]; at 33.0 µM 96% | [13]; at 100.0 µM 99%

COC(=O)C1(N2CCOCC2)CCC([C@@H](c2ccccc2)C(C)[N+](=O)[O-])C1 (stereo not given in full)
inactive: [1]; at 1.2 µM -3% | [1]; at 3.7 µM -2% | [1]; at 11.0 µM -2% | [1]; at 33.0 µM -3% | [1]; at 100.0 µM 4% | [2]; at 1.2 µM 2% | [2]; at 3.7 µM 3% | [2]; at 11.0 µM 15% | [2]; at 33.0 µM 54% | [4]; at 1.2 µM 0% | [4]; at 3.7 µM 2% | [4]; [16] 11% | [4]; at 11.0 µM 17% | [4]; at 33.0 µM 43% | [4]; [17] -3% | [4]; at 50.0 µM 57.2% | [5]; at 1.2 µM -3% | [5]; at 3.7 µM 1% | [5]; [16] 0% | [5]; at 11.0 µM 4% | [5]; at 33.0 µM 4% | [5]; [17] 2% | [5]; at 50.0 µM 26.4% | [5]; at 100.0 µM 34% | [6]; at 1.2 µM 1% | [6]; at 3.7 µM 1% | [6]; at 11.0 µM 6% | [6]; at 33.0 µM 9% | [6]; at 100.0 µM 39% | [14]; [16] 0% | [14]; [17] -2% | [14]; at 50.0 µM 20.6% | [7]; at 1.2 µM -9% | [7]; at 3.7 µM -4% | [7]; at 11.0 µM -10% | [7]; at 33.0 µM -3% | [7]; at 100.0 µM 9% | [8]; [16] -1% | [8]; [17] -2% | [8]; at 50.0 µM 8.15% | [9]; at 1.2 µM -1% | [9]; at 3.7 µM -12% | [9]; [16] 1% | [9]; at 11.0 µM -8% | [9]; at 33.0 µM -13% | [9]; [17] -29% | [9]; at 50.0 µM -2.55% | [9]; at 100.0 µM 24% | [15]; at 1.2 µM -2% | [15]; at 3.7 µM -3% | [15]; at 11.0 µM -4% | [15]; at 33.0 µM -4% | [15]; at 100.0 µM 11% | [10]; at 1.2 µM -3% | [10]; at 3.7 µM -2% | [10]; at 11.0 µM 1% | [10]; at 33.0 µM 3% | [10]; at 100.0 µM 25%
active: [2]; at 100.0 µM 86% | [4]; at 100.0 µM 94%
